# This is part of a sample that, as a whole, favours compounds with a hit. Of some 83,000 tested, about 20% had one in any assay.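 Note: values are percent growth. 100 is the growth of untreated cells, values between 100 and 0 indicate rising inhibition; between -100 and 0 indicates cell death.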 The source made the active and inactive calls. Rule for the calls: active = growth percent below 10; inactive = the rest.
# System: NCI-H226 lung
# Assay: NCI-60 one-dose screen, 48 h (100 = growth as untreated, 0 = no growth, -100 = all killed)
# Conditions: 10 µM unless noted
row,SMILES,growth
1,O=C(c1ccc(Cl)cc1)N1CCN(c2ccnc3cc(Cl)ccc23)CC1,87.3% (inactive)
2,CN1CCN(Cc2ccc3c(NNC(=O)c4ccccc4)nc4cc(F)ccc4n23)CC1,12.6% (inactive)
3,c1ccc(CNc2c3ccccc3nc3ccccc23)cc1,51.7% (inactive)
4,N#C/C(=C/c1ccc([N+](=O)[O-])cc1)n1nnc2cc(F)c(F)cc21,102% (inactive)
5,O=C1CNC(c2ccccc2)C(c2ccccc2)N1 (centres undefined),99.4% (inactive)

# System: NCI-H322M lung
# Assay: as above
# Conditions: 10 µM unless noted
row,SMILES,growth
1,C#CCOc1ccc2ncnc(Nc3cccc(NC(=O)C=C)c3)c2c1,61.1% (inactive)
2,Nc1ncnc2c1N=C(c1ccc3c(c1)OCO3)CC(c1ccc([N+](=O)[O-])cc1)N2 (centres undefined),90.5% (inactive)
3,CCCCN1C(=O)/C(=c2\sc3n(c2=O)C2C(NN=3)N(CC)C(=O)N2CC)c2ccccc21 (centres undefined),52.9% (inactive)
4,CCOC(=O)C1=NN(c2ccccc2)C(=O)/C1=C\N1C(=O)CC(=O)NC1=S,96% (inactive)
5,O=C(N/N=C/c1ccc(F)cc1)c1ccc(C(F)(F)F)nc1Nc1cccc(C(F)(F)F)c1,-14.5% (active)
6,Cc1ccc(-c2csc(NC(=O)CN3CCN(c4cc5c(cc4F)c(=O)c(C(=O)O)cn5C4CC4)CC3)n2)cc1,12.4% (inactive)
7,Clc1ccc(Sc2cnc(-c3ccccc3)o2)cc1,91.9% (inactive)
8,COc1ccc(-c2cc(-c3ccc(Cl)cc3)c(C#N)c(=O)n2CCCCC(=O)Nc2ccccc2N)cc1,63.8% (inactive)
9,C=C(C)[C@@H]1CC[C@]2(C(=O)O)CC[C@]3(C)[C@H](CC[C@@H]4[C@@]5(C)C[C@@H](Cc6cn(CCO[C@@H]7O[C@H](COC(C)=O)[C@H](OC(C)=O)[C@H](OC(C)=O)[C@H]7OC(C)=O)nn6)[C@H](O)C(C)(C)[C@@H]5CC[C@]43C)[C@@H]12,82.7% (inactive)

# — PubChem BioAssay (NCI)
